The results in this text go back to paper PMC9574860, “Chemical Toolkit for PARK7: Potent, Selective, and High-Throughput” (Journal of Medicinal Chemistry, 2022).

Screen size: about 7,900 compounds; about 400 (5.1%) showed an effect of 50% or more. For the sample, strong results were picked, then their nearest neighbours and some compounds at random.

Parkinson's disease protein 7 (PARK7/DJ1), sequence (Q99497 whole entry, looked up, the tested form may be a part): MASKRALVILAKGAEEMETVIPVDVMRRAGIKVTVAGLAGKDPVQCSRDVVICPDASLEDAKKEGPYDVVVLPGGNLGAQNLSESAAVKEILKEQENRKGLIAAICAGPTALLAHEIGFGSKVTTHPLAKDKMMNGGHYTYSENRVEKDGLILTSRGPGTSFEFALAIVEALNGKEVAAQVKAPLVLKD

This assay concerns the target Parkinson's disease protein 7 (PARK7/DJ1) (human, UniProt Q99497). Put plainly: primary screen, percent inhibition; read as competition with a fluorescent probe by fluorescence polarization; higher = more effect of the substance. Conditions: 100 µM. The method in brief:
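Fluorescence-polarization probe displacement (JYQ-107, 20 nM final, 2 h) after 2 h preincubation of PARK7 (0.2 μM final) with each fragment at 100 μM final. Read-out ex/em 480/520 nm; remaining activity derived from FP signal loss relative to reference controls.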
`C=CC(=O)Nc1cc(S(=O)(=O)N(C)C)ccc1Cl`: the Inhibition % is 6.55%.
As for `C=CC(=O)N1CCCN(CC2CCCO2)CC1` (stereo not drawn), the Inhibition % was determined as 13.1%.
For `COC(=O)C1CC(S(=O)(=O)F)CN1C(=O)c1cccs1` (stereo not drawn) the value was 11%.
In the case of `Cn1c(=O)[nH]c2ccc(B3OC(C)(C)C(C)(C)O3)cc21`, the Inhibition % is on record as 0.0918%.
For `O=C(CCl)N(C1CC1)C1CCS(=O)(=O)C1` (stereo not drawn) the value was 5.73%.
With `CC1(CO)CCCC1Nc1ccc(C#N)nc1` (stereo not drawn) the figure was 6.61%; with `CC1c2cccn2CCN1C(=O)n1ccnc1` (stereo not drawn), 22%; with `C=CC(=O)N1CCC2(CCOCC2)CC1`, 5.66%.
In the case of `O=C(CCl)c1ccc(NC(=O)c2ccco2)cc1`, the Inhibition % is reported as 90.6%.
For the molecule `C=CC(=O)NCC1CC2(CCC2)CO1` (stereo not drawn), the Inhibition % was determined as 5.74%.
With `C=CC(=O)N1CCCC(n2ccnn2)CC1` (stereo not drawn) the figure was 11.9%; with `COc1cc2c(B3OC(C)(C)C(C)(C)O3)cn(C)c2cn1`, 6.59%.
With `O=C(O)Cc1ccc(S(=O)(=O)F)cc1` the figure was 89.7%; with `CC1CN(CC2OCCO2)CCC1c1ccccc1` (stereo not drawn), 8.86%.
For `O=C(CCCl)N1CCc2sccc2C1` the value was 33.2%.
On to `CN1CCCC(CCl)C1.Cl` (stereo not drawn), for which the Inhibition % came to 4.37%.
With `N#Cc1ccc(N2CCCC(C(N)=O)C2)cn1` (stereo not drawn), the Inhibition % is recorded as 6.47%.
With `CN(Cc1nc2ccccc2[nH]1)S(=O)(=O)C1=CCCCC1` the figure was 8.82%; with `N#Cc1ccc(C(=O)CCl)cc1`, 18.8%; with `Cc1ccc(S(=O)(=O)N2CCCCC2C2OCCO2)cc1` (stereo not drawn), 3.92%.
With `CCc1ccccc1NC(=O)CCl` the figure was 13.2%; with `CC1(c2ccc(S(=O)(=O)F)cc2)OCCO1`, 6.74%.
With `C=C(C)Cn1c(C#N)nc(C)c1C`, the Inhibition % amounted to 2.82%.
For `CCc1nc(C)cn1S(=O)(=O)c1cc(Cl)ccc1OC` the value was 5.69%; for `O=C1CCCN1CCCl`, 5.09%.
With `CC(=O)NCc1ccc(C(=O)CCl)cc1`, the Inhibition % came out at 77.1%.
With `O=C(CCl)NCc1ccc(Cl)cc1` the figure was 2.75%; with `Cn1cc(C(=O)CCl)nn1`, 3.33%; with `O=C1CCN1c1ccc(O)cc1`, 5.37%.
With `C=CC(=O)N(Cc1cncs1)C1CCN(C(C)=O)CC1` the figure was 5.13%; with `C=CC(=O)NC1CCCC1C(=O)NC` (stereo not drawn), 9%; with `CC1CC(Sc2ncnc3ccccc23)C(=O)O1` (stereo not drawn), 4.79%.
For `Cc1ccc2ccccc2c1B(O)O` the value was 0.986%.
For `O=S(=O)(F)c1ccc(S(=O)(=O)F)cc1`, the Inhibition % is on record as 7.58%.
For `CC1CN(C(=O)CN2CCSC2=O)C(C)CO1` (stereo not drawn) the value was 4.59%.
With `O=C1CCc2cc(C(=O)CCl)c(F)cc2N1`, the Inhibition % was 1.18%.
With `CC(C)Cc1nc(C#N)c(NCc2ccncc2)o1` the figure was 6.94%; with `C=CCn1c(C)cc(C(=O)CCl)c1C`, 58.7%; with `CCc1c(OC(=O)NC)noc1C`, 84.6%.
For `COc1cccc(NC(=O)CCl)c1` the value was 19.1%; for `CNC(=O)c1ccc(NC(=O)CCl)cc1`, 16.6%.
Take `O=C(CCl)Nc1ccc(C(=O)O)cc1`: the Inhibition % was found to be 25.9%.
With `Cn1ncc(C(=O)CCl)n1` the figure was 95.3%; with `N#Cc1cccc(S(=O)(=O)F)c1`, 97.3%; with `N#Cc1nc(N2CCCC(N3CCNC3=O)C2)ccc1Cl` (stereo not drawn), 1.45%.
For `NS(=O)(=O)c1cccc(NC(=O)CCl)c1`, the Inhibition % is given as 14.7%.
With `Cc1ccc(CN(C)C(=O)CCl)cc1` the figure was 68.9%; with `O=C(c1ccc(S)nc1)N1CCCC1`, 40.7%.
For `CCOc1cc(C)c(C)cc1S(=O)(=O)n1ccnc1C` the value was 2.71%; for `Cc1cc(C(=O)CCl)c(C)n1CC1CCCO1` (stereo not drawn), 3.43%; for `COC(=O)C1CC(S(=O)(=O)F)CN1C(=O)C1CCOCC1` (stereo not drawn), 9.64%.
For `Cc1cc(B2OC(C)(C)C(C)(C)O2)on1` the value was 27.5%; for `ClCCCn1cccn1`, 5.21%.
Turning to `Cc1c(NC(=O)c2cccnc2S)cnn1CCC(C)C`, the Inhibition % is 3.61%.
For `C=CC(=O)Nc1cnn2ccccc12` the value was 97%; for `O=C(CCCl)Nc1ccc2c(c1)CCC2`, 4.93%; for `Cc1cc(C(=O)CCl)c(C)n1C`, 72.1%.
With `Cn1ccc(NS(=O)(=O)C=Cc2ccc(Cl)cc2)n1` the figure was 11.2%.
Take `CC1(C)OB(c2cccc(OCCCN3CCCC3)c2)OC1(C)C`: the Inhibition % is 1.19%.
With `Cc1nc(-c2ccco2)nc(S)c1C(=O)O` the figure was 1.46%.
With `Nc1cccnc1S(=O)(=O)F` the figure was 81.4%; with `O=C(CCl)Nc1cc(C(=O)O)cc(C(=O)O)c1`, 1.39%.
With `CC1(C)OB(c2cccc(CN3CCCC3)c2)OC1(C)C.Cl` the figure was 6.39%.
